# This is a sample that favours compounds with a hit; in the whole collection about 2.5% have one here.
# YB-1 expr inh = YB-1 expression inhibition; U2OS, qRT-PCR YB-1 vs CDIP delta delta Cp, 16 h; hits give high values; zero = DMSO, each unit about twofold; delta delta Cp (YB-1 minus CDIP) (test concentration not listed); 30,000 tested, 0.37% active; AID 434959;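 active means delta delta Cp rounded down to an integer at or above 3, about 3 SD of DMSO wells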;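 further: higher means less YB-1 transcript or more CDIP transcript relative to DMSO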
# ROS inducer = cancer cell ROS induction; U2OS ROS induction, H2DCF-DA fluorescence; ROS induction (% of piperlongumine), % at 10 µM; 46,000 tested, 2% active; in the data active means ROS induction above about 79%, passing the limit was not always enough;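 further: 0% = DMSO vehicle median and 100% = reference compound median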
# BJeLR viability = lowers viability of BJeLR cells | AID 2275 | viability loss activity score, % (no concentration beside the values) | 30,000 tested, 0.64% active | BJeLR fibroblasts viability, CellTiterGlo ATP luminescence, 48 h; HRASV12, hTERT and SV40 LT/ST transformed; in the data active means viability loss activity score above about 50%;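 further: higher score means fewer live cells and less ATP luminescence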
# MITF inhib = MITF inhibition | TRPM1 promoter luciferase, luminescence, 24 h | inhibition, % (concentration not given with the values) | 37,000 tested, 0.28% active; in the data active means inhibition above about 85%;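 further: human melanocyte line stably carrying TRPM1 promoter luciferase reporter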
# * = called active by the depositor; nt = no result shown.
SMILES,YB-1 expr inh,ROS inducer,BJeLR viability,MITF inhib
CC(C)C[C@@H](NC(=O)OCC1c2ccccc2-c2ccccc21)C(=O)O,0.32,-1,6,-55
CN(Cc1ccccc1)C(=O)CSc1nc(NCc2ccc(Cl)cc2)c2ccccc2n1,nt,22,13,nt
CC(C)(C)C(=O)CSc1ncnc2sc3c(c12)CCCC3,nt,30,nt,-53
Cc1noc(C)c1S(=O)(=O)Nc1ccc2c(c1)CC(=O)N([C@@H](C)CO)C[C@H](C)[C@H](CN(C)CC1CCCCC1)O2,0.0078,0,nt,-27
Cc1ccc(C(=O)Cn2c3c(sc2=N)CCCC3)cc1,0.091,25,4,88*
O=[N+]([O-])c1ccc(N2CCN(S(=O)(=O)c3ccc(F)cc3)CC2)cc1NCc1cccnc1,nt,136*,nt,8
Cc1ccc2oc(=O)c3cc(C(=O)N4CCCCC4)sc3c2c1,nt,nt,1,nt
CCN(CC)S(=O)(=O)c1ccc(Cl)c(C(=O)Oc2ccc(C)c(C)c2)c1,9.1*,14,1,1
c1ccc2[nH]c(Nn3cnnc3)nc2c1,nt,-16,6,nt
O/N=C(\Cn1cncn1)c1ccc(Cl)cc1Cl,0.16,8,-2,-3
C[C@H](CO)N1C[C@H](C)[C@H](CN(C)Cc2ccc(Cl)c(Cl)c2)Oc2ccc(NC(=O)CCC(F)(F)F)cc2CC1=O,0.14,151*,nt,-1
Cc1nc2cc(NC(=O)NCc3ccco3)ccc2n1C,nt,100*,nt,-104
Nc1nc(SCC(=O)NCC2CCCO2)[nH]c(=O)c1-c1ccccc1 (stereo not drawn),nt,4,nt,3
Cc1cccc(-c2nc3ccccc3c(=O)n2OC(=O)c2ccc(C)c(C)c2)c1,nt,-21,0,nt
COc1ccc2c(Sc3ccccc3)c(C(=O)N3CCc4ccccc43)[nH]c2c1,nt,0,4,nt
C[C@H](CO)N1C[C@H](C)[C@@H](CN(C)Cc2ccc(-c3ccccc3)cc2)Oc2ccc(NC(=O)Cc3cn(C)c4ccccc34)cc2C1=O,0.045,199*,1,24
Cc1ccc(Sc2c(C)c3cc4c(cc3[nH]c2=O)OCO4)cc1,nt,nt,6,nt
C[C@@H]1CN([C@@H](C)CO)C(=O)c2cc(NC(=O)Nc3ccc(C(F)(F)F)cc3)ccc2O[C@H]1CN(C)C(=O)Nc1ccc(F)cc1,-0.012,-4,1,8
COc1ccc(CN(C)C[C@@H]2Oc3ccc(NC(=O)NC4CCCCC4)cc3CC(=O)N([C@@H](C)CO)C[C@@H]2C)cc1,-0.34,-1,nt,5
OCCCn1c(-c2ccccc2)cn2c3ccccc3nc12,nt,nt,nt,98*
CC(C)CCNc1cc(C(C)C)c(C#N)c2nc3ccccc3n12,nt,197*,5,nt
COc1cccc2c1C(=O)c1c(O)c3c(c(O)c1C2=O)C[C@@](O)(C(C)=O)C[C@@H]3O[C@H]1C[C@H](N)[C@H](O)[C@H](C)O1,2.9,141*,111*,74
COC(=O)c1cnn2c(C)c(Cc3ccccc3)c(C)nc12,nt,-3,10,nt
O=[N+]([O-])c1ccc(N2CCN(S(=O)(=O)c3ccc(Cl)s3)CC2)cc1NCc1ccco1,nt,36,nt,-9
O=C(CCN1C(=O)COc2ccccc21)NCc1ccccc1,nt,-9,3,nt
SMILES,YB-1 expr inh,ROS inducer,BJeLR viability,MITF inhib
CC(=O)OC1/C=C(/C(=O)O)CC/C=C(/C)C(=O)/C=C\C1(C)C (stereo not drawn),0.044,90*,-6,-11
CCCC(=O)N1CCc2cc(OC)c(OC)cc2C1COc1ccc(OC)cc1 (stereo not drawn),nt,10,3,nt
COCCOC(=O)N1C(=O)[C@@]2(c3cc(C#CC4=CCCCC4)ccc31)[C@H](C(N)=O)[C@H]1C(=O)O[C@H](c3ccccc3)[C@H](c3ccccc3)N1[C@@H]2c1ccccc1OCCO,-0.033,138*,nt,nt
C/C=C(/C)C(=O)O[C@H]1C=C(CO)C(=O)[C@H](OC(=O)/C(C)=C/CO)[C@H]1C(C)C,0.092,87*,81*,106*
Cc1noc(C)c1S(=O)(=O)Nc1ccc2c(c1)CC(=O)N([C@H](C)CO)C[C@@H](C)[C@H](CN(C)CC1CCCCC1)O2,0.4,109*,nt,-24
CC(C)NC(=O)N(C)C[C@@H]1Oc2ccc(NC(=O)Nc3ccc4c(c3)OCO4)cc2CC(=O)N([C@H](C)CO)C[C@H]1C,0.15,126*,nt,-2
O=C(NCc1cccnc1)c1ccc(/C=C2\Sc3ccccc3N(Cc3ccccc3F)C2=O)cc1,nt,nt,123*,nt
Cc1ccc(S(=O)(=O)N(C)C[C@H]2Oc3ccc(NC(=O)Cn4cnnn4)cc3CC(=O)N([C@@H](C)CO)C[C@@H]2C)cc1,-0.073,-2,nt,-5
COCCN1C(=O)/C(=C/c2cn(CC(=O)OC)c3ccccc23)C(=O)N(c2ccccc2)C1=O,0.034,93*,-2,-5
C[C@@H]1CN([C@H](C)CO)C(=O)c2cc(N(C)C)ccc2O[C@@H]1CN(C)Cc1ccc(C(=O)Nc2ccccc2N)cc1,-0.32,37,54*,41
FC(F)(F)Oc1ccc(-c2nnc(-c3cccnc3)o2)cc1,nt,-2,-1,nt
COc1ccc(C2C(C(=O)Nc3cc(OC)c(Cl)cc3OC)=C(C)Nc3ncnn32)c(OC)c1 (stereo not drawn),nt,136*,nt,0
C[C@@H]1CN([C@H](C)CO)C(=O)c2cc(NC(=O)Nc3cccc4ccccc34)ccc2O[C@@H]1CN(C)C(=O)Nc1ccccc1,-0.2,84*,-1,-13
C[C@H](CO)N1C[C@H](C)[C@H](CN(C)Cc2ccccc2)Oc2c(NC(=O)c3nc4ccccc4s3)cccc2C1=O,0.36,22,6,-1
C[C@@H]1O[C@@H](Oc2cc(O)c3c(=O)c(-c4ccc(O)cc4)coc3c2)[C@H](O)[C@H](O)[C@H]1O,3.9*,7,10,-19
Cc1ccc(S(=O)(=O)N(C)C[C@@H]2OCCCC[C@@H](C)Oc3ccc(NS(=O)(=O)c4ccc(Cl)cc4)cc3C(=O)N([C@H](C)CO)C[C@@H]2C)cc1,-0.68,111*,nt,54
Cc1cc(C)nc(/N=C2\NC(=O)CC(C(=O)O)N2c2ccc(F)c(Cl)c2)n1 (stereo not drawn),nt,2,nt,-5
C[C@H](CO)N1C[C@H](C)[C@H](CN(C)S(=O)(=O)c2ccc(F)cc2)Oc2ncc(-c3cccc(C(F)(F)F)c3)cc2C1=O,-0.064,116*,nt,nt
